# Assay outcomes: PubChem BioAssay, National Center for Advancing Translational Sciences (NCATS)
# KB-V1 MDR tox – KB-V1 MDR subline cytotoxicity | hit rate 3.4% among 400,000 | KB-V1 MDR cells viability, CellTiter-Glo, 72 h | Potency, µM (titrated, usually from 46.1 µM), usual class: cytotoxic | AID 1347076; also: % is scaled to controls: 0 for no effect and ±100 for the full control effect; nearly all actives have a fitted effect of over 60% in size
#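 KB-V1 MDR subline cells in DMEM (phenol-red free, 10% FBS) exposed to compounds in qHTS concentration series for 72 h at 37 degrees C. Viability read by CellTiter-Glo luminescence; concentration-effect curves fitted after normalization and correction.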
# SW480 rerep – inducers of DNA re-replication in SW480 colon cancer cells | Potency, µM (highest dose often 46.1 µM), without a hit: at the highest dose re-replication activation, most hits filed as activators | SW480 DNA re-replication, Hoechst DNA content imaging, 48 h | hit rate 1.8% among 340,000; also: % of control where 0% means no effect; nearly all actives have a fitted effect of over 55% in size
#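 SW480 cells exposed to compounds for 48 hr at 37 C, 5% CO2, then Hoechst-stained 40 min. Nuclear DNA content imaged by fluorescence scanning (405 nm excitation, 500-530 nm emission); re-replication scored as increased high-intensity nuclei.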
# HT1080NT lethal – kills 2HG-producing HT-1080-NT fibrosarcoma cells | HT-1080-NT fibrosarcoma viability, CellTiter-Glo ATP luminescence, 48 h | Potency, µM (titrated, usually from 46.1 µM), for inactives: at the top dose activity, negative = less viability, most hits filed as cytotoxic | hit rate 1.6% among 360,000;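 also: NT is the 2HG producing partner of a matched IDH1 knockdown line; 0% = DMSO-treated cells and -100% = media-only wells without cells; nearly all actives have a fitted effect of over 55% in size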
#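 Toxicity toward the 2HG-producing NT line was scored as %Activity, normalised to DMSO and no-cell wells, from CellTiter-Glo luminescence after 48 hours' treatment.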
# MCF10A rerep – inducers of DNA re-replication in MCF 10A breast cells; MCF 10A DNA re-replication, Hoechst nuclear intensity, 48 h; Potency, µM (highest dose often 46.1 µM), for inactives: top-dose activity, positive = re-replication, actives largely listed as activators; hit rate 2.9% among 350,000; also: % of control where 0% means no effect; nearly all actives have a fitted effect of over 50% in size
# HT1080 IDH1KD tx – toxicity to HT-1080 IDH1 knockdown cells (counter line); HT-1080 IDH1 knockdown viability, ATP luminescence, 48 h; Potency, µM (doses to about 46.1 µM), inactives show at the top dose activity, negative = toxicity, usual class: cytotoxic; hit rate 2% among 360,000; AID 686971;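 also: 0% = DMSO wells and -100% = cell-free medium wells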
#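 CellTiter-Glo luminescence after 48 h compound exposure at 37 degrees C of IDH1-knockdown HT-1080 cells in 5% FBS RPMI. %Activity scaled between DMSO wells and cell-free media wells, with curves fitted and assigned curve classes.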
# KB-3-1 tox – kills parental KB-3-1 adenocarcinoma cells; Potency, µM (doses to about 46.1 µM), most hits filed as cytotoxic; hit rate 1.4% among 400,000; KB-3-1 viability, CellTiter-Glo ATP luminescence, 72 h; also: % is scaled to controls: 0 for no effect and ±100 for the full control effect; nearly all actives have a fitted effect of over 60% in size
#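 Parental KB-3-1 viability, qHTS format: 72 h compound exposure, 37 °C; CellTiter-Glo; media-only wells and DMSO plates as controls; concentration-effect fits on corrected data.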
# Numbers without * were called inactive; i = inactive; ? = inconclusive; / = no result given; ! = not active in a repeat; [ ] = another dose, or the depositor's remark. This is a sample that favours compounds with a hit; in the whole collection about 7.9% have one here. Calls follow the shape of the dose curve; as a rule, active = well fitted curve in the direction sought with a large enough effect; inconclusive = small, poorly fitted or top-dose-only effect, or another doubt; inactive = no such curve, though single readings can be large; an effect the other way counts as inactive or inconclusive. Potency is read from the fitted curve at half-maximal effect.
SMILES,KB-V1 MDR tox,SW480 rerep,HT1080NT lethal,MCF10A rerep,HT1080 IDH1KD tx,KB-3-1 tox
C[C@@H](c1ccccc1)N1C[C@H](COCc2ccccc2)Oc2cc(N3CC[C@@H](N(C)C)C3)ccc2S1(=O)=O,?,/,?,/,?,i
Cc1ccccc1N1CCN(C(=S)c2ccc([N+](=O)[O-])cc2)CC1,16µM*,-1%,-6%,9%,0%,i
CC(C)Oc1cccc(-c2ccnc(N3CCC(C(N)=O)CC3)n2)c1,i,/,/,/,/,i
Cc1ccc(-c2[nH]ncc2/C=N/n2c(COc3ccccc3)nc3ccccc3c2=O)cc1,?,?,?,18µM*,?,?
O=C(CN1C2=NCCCN2c2ccccc21)c1ccc(Cl)cc1Cl,13µM*,30%,-18%,11%,-28%,?
Cc1nc2cc(-c3ccccc3)nn2c(C)c1CCC(=O)N1CCN(c2ccc(F)cc2)CC1,i,/,/,/,/,i
COc1ccc(N(CC(=O)N2CCOCC2)S(C)(=O)=O)cc1,i,-2%,1%,0%,14%,i
O=C(CC1C[C@H](C(=O)N2CCCCC2)[C@@]2(CCc3ccccc3)c3[nH]c4ccccc4c3CCN2C1=O)NCCc1ccccn1 (some centres not stated),12µM*,-54%[9.22 µM],9%,24%,7%,?
O=C(c1ccc2c(c1)CCN2S(=O)(=O)c1ccccc1)N1CCN(c2cccc(Cl)c2)CC1,i,/,/,/,/,i
CC(C)c1cc(C(=O)NNC(=S)NCc2ccco2)c(O)c(C(C)C)c1,i,-2%,?,?,16µM*,i
CCCn1c(=N)c(C(=O)NCc2ccc3c(c2)OCO3)cc2c(=O)n3cccc(C)c3nc21,i,-2%,-2%,0%,-3%,i
CCC1(C)CC(=O)c2c(ccc3oc(C(=O)NCc4ccccc4)c(C)c23)O1 (configuration not stated),i,/,/,/,/,i
COc1ccccc1C(=O)NC(=O)COC(=O)c1ccc(Cl)nc1,i,-9%,3%,0%,2%,i
COc1ccccc1NC(=O)c1cnc(Nc2ccccc2OC)c2ccccc12,9.2µM*,2.8µM*,3.7µM*,?,?,18µM*
CC(C)(C)OC(=O)NCC(=O)NCC(=O)OCc1ccccc1,i,-1%,-4%,0%,-2%,i
NC(=O)c1ccc(Cn2c(C(=O)c3cc(Cl)c(N)c(Cl)c3)c3ccccc3[n+]2[O-])cc1,i,?,16µM*,12µM*,12µM*,?
CCCNC(=O)c1cc(C2CCCCN2C(=O)c2ccc(OC)cc2)on1 (configuration not stated),i,/,27%,/,?,i
CCOC(=O)c1[nH]c(C)c(C(=O)Nc2cccc(Cl)c2C)c1C,6.5µM*,12µM*,11µM*,8.2µM*,7.9µM*,5.8µM*
Cc1ccc(NC(=S)NNC(=S)Nc2ccc(C)cc2C)cc1,4.6µM*,26%,-30%,21%,-21%,1µM*
N=C1/C(=C/c2cccn2Cc2ccc(Cl)cc2)C(=O)N=C2SC=CN12,i,10%,16µM*,?,21µM*,i
COC(=O)C[C@H]1c2cc(F)ccc2S(=O)(=O)N1C1CC1,?,/,/,/,/,i
Cc1nn(CC(=O)Nc2ccc(C(C)C)cc2)c(C)c1[N+](=O)[O-],i,79%,7%,-5%,5%,i
COC(=O)/C=C/C(=O)Nc1cccc(C(F)(F)F)c1,i,?,-3%,23µM*,-11%,i
COc1cc(/C=C(\C#N)c2ccccn2)ccc1OCc1ccccc1Cl,10µM*,-2%,2%,?,4%,i
O=C(NCc1ccc2c(c1)CCN2C(=O)c1ccc(Cl)cc1)c1ccco1,i,/,/,/,/,i
SMILES,KB-V1 MDR tox,SW480 rerep,HT1080NT lethal,MCF10A rerep,HT1080 IDH1KD tx,KB-3-1 tox
Cc1ccc(S(=O)(=O)N(Cc2cc3cc4c(cc3[nH]c2=O)OCCO4)CC2CCCO2)cc1 (configuration not stated),i,-4%,13%,2%,9%,i
COC(=O)[C@@]12C[C@@H](CC(=O)NCc3cccc4ccccc34)C(=O)N(Cc3ccc4c(c3)OCO4)C1=CCC(C)(C)C2,23µM*,/,?,/,?,?
Cn1c(CSc2nc3ccccc3n2C)nc2ccccc21,?,-1%,6%,0%,0%,i
CCN(CC)C(=O)CSc1nc2c(c(=O)n(C)c(=O)n2C)n1Cc1ccccc1,i,/,/,/,/,i
COc1ccc(NS(=O)(=O)c2cc([N+](=O)[O-])ccc2N/N=C\c2c(C)[nH]c3ccccc23)cc1,?,4%,-3%,9.2µM*,-4%,?
CCOC(=O)[C@@H]1[C@H]2COc3cc(OC)ccc3[C@H]2N2C(=O)N(c3ccc(C(F)(F)F)cc3)C(=O)[C@]12C,?,1%,?,13%,?,?
COc1ccc2oc(C(=O)OCC(=O)N3CCCCC3C)c(C)c2c1 (configuration not stated),21µM*,-4%,2%,1%,-3%,i
COc1ccc(NC2=NC3(CCCCC3)N=C(N)N2)cc1,i,-2%[9.22 µM],11%,0%,8%,i
CCOc1ccc2nc(N(CCN(CC)CC)C(=O)/C=C/c3cccs3)sc2c1,i,29µM*,-28%,?,-20%,i
CCn1c(/C=C/c2ccccc2Cl)nc2ccccc2c1=O,i,?,-5%,16µM*,0%,i
COc1ccc(/C=N/NC(=O)CCC(=O)Nc2ccccc2)cc1OC,i,18%,-12%,15%,0%,i
Cc1ccccc1C(=O)N1CCN(c2ccc(NC(=O)CSc3ccc(Cl)cc3)cc2)CC1,?,-4%,-25%,?,?,18µM*
COC(=O)/C(=N/Nc1ccccc1Cl)Sc1nnc(C(O)c2ccccc2)n1-c1ccccc1 (configuration not stated),i,-9%,21%,-2%,19%,i
COc1ccc(Nc2nnc(-c3ccc(N4CCOCC4)c([N+](=O)[O-])c3)c3ccccc23)cc1,16µM*,-7%,7%,8%,13%,i
Cc1ccccc1OCCC(=O)Nc1cccc(S(=O)(=O)Nc2ccccc2Cl)c1,12µM*,5%,-7%,?,-2%,?
N#Cc1ccc(-c2ccccc2)nc1SCC(=O)c1cc2ccccc2oc1=O,i,?,?,5µM*,?,i
Cc1cc(C)n(-c2nc3ccccc3nc2Nc2ccc(Cl)c(C(=O)OC(C)C)c2)n1,i,/,/,/,/,i
